Data taken from PubChem BioAssay AID1159580 (chemical genetic matrix, 2015).
Values joined by “and” are separate entries in the source; they are usually repeats but may differ in a detail not shown here. Equal entries are not always repeated. Screen size: about 5,500 compounds; about 2,000 (36%) were called active. Inconclusive results (about 18%) are left out. Rule as the data show it: active = normalized growth mostly below about 0.91 (no sharp cut-off); inconclusive = no clear call, values can overlap the other calls; inactive = mostly above about 0.92. Some of the results follow.

Test: chemical genetic growth profiling, strain panel (AID 1159580);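 also: tested at 20 µM; growth read once vehicle control cultures reached saturation at 30 °C; 1 = growth at the plate median or of vehicle wells; lower values mean less growth of the strain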
Conditions: S. cerevisiae deletion strains, growth OD

Measured: normalized growth

CCCCC[C@H](CC(=O)NO)C(=O)N[C@H](C(=O)N1CCC[C@H]1CO)C(C)C
inactive: locus YAL013W, strain DEP1, active compounds read low 0.979 | locus YAL021C, strain ccr4, active compounds read low 1.02 | locus YAL026C, strain drs2, active compounds read low 1.01 | locus YAL030W, strain snc1, active compounds read low 1 | locus YBL061C, strain skt5, active compounds read low 1.01 | locus YBR009C, strain hhf1, active compounds read low 1.02 | locus YBR021W, strain FUR4, active compounds read low 1.04 | locus YBR023C, strain chs3, active compounds read low 1.01 | locus YBR171W, strain sec66, active compounds read low 1.02 | locus YBR229C, strain ROT2, active compounds read low 1 | locus YBR231C, strain swc5, active compounds read low 1.02 | locus YBR279W, strain paf1, active compounds read low 1.02 | locus YCL011C, strain gbp2, active compounds read low 1.01 | locus YCL016C, strain dcc1, active compounds read low 1.01 | locus YCL029C, strain bik1, active compounds read low 1.02 | locus YCL061C, strain MRC1, active compounds read low 1.01 | locus YCL069W, strain vba3, active compounds read low 1.01 | locus YCR088W, strain abp1, active compounds read low 1.01 | locus YDL005C, strain med2, active compounds read low 1.02 | locus YDL035C, strain GPR1, active compounds read low 0.989 | locus YDL040C, strain nat1, active compounds read low 1.02 | locus YDL074C, strain BRE1, active compounds read low 1.02 | locus YDL101C, strain DUN1, active compounds read low 1.02 | locus YDL185W, strain tfp1, active compounds read low 1.01 | locus YDL192W, strain arf1, active compounds read low 1.02 | locus YDR001C, strain nth1, active compounds read low 1.01 | locus YDR069C, strain doa4, active compounds read low 1.03 | locus YDR101C, strain arx1, active compounds read low 1.03 | locus YDR137W, strain rgp1, active compounds read low 0.972 | locus YDR150W, strain NUM1, active compounds read low 1.02 | locus YDR159W, strain sac3, active compounds read low 1.03 | locus YDR162C, strain NBP2, active compounds read low 0.988 | locus YDR195W, strain ref2 1 | locus YDR297W, strain sur2, active compounds read low 1.02 | locus YDR318W, strain mcm21, active compounds read low 1.01 | locus YDR334W, strain swr1, active compounds read low 1.01 | locus YDR335W, strain msn5, active compounds read low 1.02 | locus YDR388W, active compounds read low 1.02 | locus YDR392W, strain spt3, active compounds read low 1.04 | locus YDR502C, strain sam2, active compounds read low 1 | locus YEL003W, strain gim4, active compounds read low 1.02 | locus YEL037C, strain rad23, active compounds read low 1 | locus YEL061C, strain CIN8 (second series), active compounds read low 1.01 | locus YEL061C, strain CIN8, active compounds read low 1.01 | locus YER015W, strain faa2, active compounds read low 1.02 | locus YER016W, strain bim1, active compounds read low 1.01 | locus YER110C, active compounds read low 1.03 | locus YER111C, strain swi4, active compounds read low 1.02 | locus YER155C, strain BEM2 (second series), active compounds read low 1.02 | locus YER155C, strain BEM2, active compounds read low 1.01 | locus YER167W, strain BCK2, active compounds read low 0.999 | locus YFR010W, strain ubp6, active compounds read low 1.01 | locus YGL078C, strain dbp3, active compounds read low 1.02 | locus YGL086W, strain mad1, active compounds read low 1.01 | locus YGL167C, strain pmr1, active compounds read low 1.01 | locus YGL173C, strain kem1, active compounds read low 1.03 | locus YGL227W, strain vid30, active compounds read low 1.02 | locus YGL240W, strain doc1, active compounds read low 1.03 | locus YGL248W, strain PDE1, active compounds read low 1.02 | locus YGL253W, strain hxk2, active compounds read low 1.01 | locus YGR078C, strain PAC10, active compounds read low 1.01 | locus YGR135W, strain pre9, active compounds read low 1.01 | locus YGR252W, strain gcn5, active compounds read low 1.02 | locus YHR013C, strain ard1, active compounds read low 1.03 | locus YHR027C, strain rpn1, active compounds read low 1.02 | locus YHR030C, strain SLT2, active compounds read low 1.01 and 0.992 | locus YHR079C, strain IRE1 (second series), active compounds read low 1.03 | locus YHR079C, strain IRE1, active compounds read low 0.973 | locus YHR094C, strain hxt1, active compounds read low 1.01 | locus YHR129C, strain ARP1, active compounds read low 1.02 | locus YHR142W, strain chs7, active compounds read low 1.01 | locus YHR200W, strain rpn10, active compounds read low 1.01 | locus YIL066C, strain RNR3, active compounds read low 0.999 | locus YIL073C, strain SPO22, active compounds read low 1.06 | locus YIL125W, strain kgd1, active compounds read low 1.02 | locus YIR030C, strain dcg1, active compounds read low 1.02 | locus YJL092W, strain hpr5, active compounds read low 1.01 | locus YJL095W, strain BCK1 (second series), active compounds read low 1.02 | locus YJL095W, strain BCK1, active compounds read low 1.02 and 0.977 | locus YJL115W, strain asf1, active compounds read low 1 | locus YJL129C, strain trk1, active compounds read low 1.03 | locus YJL134W, strain LCB3, active compounds read low 1.01 | locus YJL154C, strain vps35, active compounds read low 1 | locus YJL164C, strain tpk1, active compounds read low 1.03 | locus YJL166W, strain qcr8, active compounds read low 1.02 | locus YJL168C, strain set2, active compounds read low 1.01 | locus YJL187C, strain SWE1 (second series), active compounds read low 1.04 | locus YJL187C, strain SWE1, active compounds read low 1.02
